Screening data (PubChem BioAssay)
The list is not random: actives were taken first. Their share in the collection is about 11%.
3T3 cytotox – Cytotoxic Profiling in NIH 3T3 Cell Line of Diverse Libraries Using Quantitative High-Throughput Screening; NIH 3T3 viability, CellTiter-Glo ATP luminescence, 48-72 h; Potency, µM (highest dose often 96.7 µM), most hits filed as inhibitors; 4.3% of 94,000 active; AID 1345082, 2018; note: nearly all actives have a fitted effect of over 55% in size
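Mouse fibroblast NIH 3T3 cells, 400 per well, received compound via pintool and were incubated for 48 or 72 hr prior to CellTiter-Glo ATP luminescence measurement.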
NPR1 antag – Natriuretic polypeptide receptor (hNpr1) antagonism - Primary qHTS | HEK293 hNpr1 GloSensor cGMP, ANP-stimulated luminescence | 1.6% of 76,000 active | Atrial natriuretic peptide receptor 1 (Homo sapiens), P16066 | Potency, µM (series often up to 46.3 µM), usual class: inhibitors; calls by dose curve; note: nearly all actives have a fitted effect of over 60% in size
Target sequence (P16066 whole entry, looked up): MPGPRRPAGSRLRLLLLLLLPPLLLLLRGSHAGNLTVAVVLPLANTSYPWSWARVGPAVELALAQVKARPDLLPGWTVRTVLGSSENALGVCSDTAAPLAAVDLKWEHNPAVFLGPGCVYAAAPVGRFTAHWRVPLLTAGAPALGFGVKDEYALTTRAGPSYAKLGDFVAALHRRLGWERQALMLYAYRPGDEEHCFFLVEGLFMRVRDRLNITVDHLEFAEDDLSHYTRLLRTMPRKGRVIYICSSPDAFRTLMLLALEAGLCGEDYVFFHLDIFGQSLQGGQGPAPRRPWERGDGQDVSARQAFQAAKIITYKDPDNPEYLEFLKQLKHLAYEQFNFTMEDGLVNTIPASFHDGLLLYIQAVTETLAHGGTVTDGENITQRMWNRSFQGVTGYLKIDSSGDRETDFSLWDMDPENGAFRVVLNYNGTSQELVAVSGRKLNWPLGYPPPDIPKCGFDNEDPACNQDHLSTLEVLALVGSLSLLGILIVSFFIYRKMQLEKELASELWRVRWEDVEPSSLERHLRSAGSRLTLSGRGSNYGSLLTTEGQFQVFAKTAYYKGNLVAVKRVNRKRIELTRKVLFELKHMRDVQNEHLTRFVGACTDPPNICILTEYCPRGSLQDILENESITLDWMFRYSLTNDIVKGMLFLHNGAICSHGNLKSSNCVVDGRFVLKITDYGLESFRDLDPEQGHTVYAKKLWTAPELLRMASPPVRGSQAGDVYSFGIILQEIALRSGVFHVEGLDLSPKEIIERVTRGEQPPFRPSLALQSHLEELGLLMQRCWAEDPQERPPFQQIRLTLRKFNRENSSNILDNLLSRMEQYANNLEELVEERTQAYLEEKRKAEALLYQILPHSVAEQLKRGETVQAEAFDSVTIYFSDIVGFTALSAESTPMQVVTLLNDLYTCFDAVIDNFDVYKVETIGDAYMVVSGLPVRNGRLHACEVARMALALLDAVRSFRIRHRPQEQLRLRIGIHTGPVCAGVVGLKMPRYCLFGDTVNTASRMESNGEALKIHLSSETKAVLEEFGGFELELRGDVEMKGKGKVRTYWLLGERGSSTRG
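Compound pre-incubated 30 min at room temperature on GloSensor-loaded HEK293 cells stably carrying hNpr1 and the pGS-40F cGMP biosensor. Stimulation uses hNppA at 0.1 nM final; luminescence is taken at baseline and 20 min post-agonist.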
FLuc inh – Firefly luciferase inhibition profiling of diverse chemical library using quantitative high-throughput screening. purified P. pyralis luciferase, luminescence, biochemical. 2.5% of 76,000 active. AID 1347043, 2019. Potency, µM (series often up to 115 µM), hits mostly inhibitors. Luciferin 4-monooxygenase (Photinus pyralis), P08659; note: nearly all actives have a fitted effect of over 65% in size
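Cell-free enzyme assay, 10nM P. pyralis luciferase, luciferin and ATP each at 10uM. Inhibition profiled over a 6-point titration, read as luminescence.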
HEK cytotox – Cytotoxic Profiling in HEK 293 Cell Line of Diverse Libraries Using Quantitative High-Throughput Screening; Potency, µM (doses to about 115 µM), actives largely listed as inhibitors; HEK 293 viability, ATP luminescence (CellTiter-Glo), 48-72 h; 6.6% of 94,000 active; note: nearly all actives have a fitted effect of over 60% in size
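HEK 293 cells at 250 cells/well were exposed to compounds by pintool transfer for 48 or 72 hr at 37 degree Celsius, 5% CO2. Viability was read as ATP-coupled luminescence with CellTiter-Glo after 10 min at room temperature.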
Hits are given with their value. Unless noted, calls come from the whole dose curve; as a rule, active = well fitted curve in the direction sought with a large enough effect; inconclusive = small, poorly fitted or top-dose-only effect, or another doubt; inactive = no such curve, though single readings can be large; an effect the other way counts as inactive or inconclusive.

Results for c1cncc(-c2nc3ccncc3[nH]2)c1 ?
3T3 cytotox: inconclusive; NPR1 antag: inactive; FLuc inh: inactive; HEK cytotox: inconclusive

What do the screens show for `CCN1CC(c2nc(-c3ccc(-n4nc(C)cc4N)cc3)no2)CCC1=O` (centres undefined)?
3T3 cytotox: inconclusive; NPR1 antag: inactive; FLuc inh: inactive; HEK cytotox: inconclusive

What do the screens show for `CCCn1c(C)cnc1C1CCN(C(=O)Nc2ccccc2OCC)C1` (centres undefined)?
3T3 cytotox: inactive; HEK cytotox: inactive

What do the screens show for `O=C(NC1CCCCCC1)c1ccc2nccn2c1`?
3T3 cytotox: inactive; NPR1 antag: inactive; FLuc inh: 39.8µM; HEK cytotox: inconclusive

Results for Cc1cccc(-c2cccc(CN3CCC(NC(=O)c4ccccc4F)CC3)c2)c1 ?
3T3 cytotox: 39.8µM; HEK cytotox: inconclusive

Results for Cc1ccc(C)c(C(=O)N2CCN(c3cc(-c4ccccc4)[nH]n3)CC2)c1 ?
3T3 cytotox: inconclusive; NPR1 antag: inactive; FLuc inh: inactive; HEK cytotox: inconclusive

What do the screens show for `CN(C)CCCOCC1(C)COc2ccc(C(=O)Nc3ccc(F)c(Cl)c3)cc2N1` (centres undefined)?
3T3 cytotox: 39.8µM; NPR1 antag: inactive; FLuc inh: inactive; HEK cytotox: 63.1µM

Results for Cc1ccc(CN2CCC3(CC2)Cc2ccccc2NC3=O)cc1 ?
3T3 cytotox: inactive; NPR1 antag: inactive; FLuc inh: inactive; HEK cytotox: inactive

What do the screens show for `Fc1cccc(-c2cnc([C@@H]3COCCN3Cc3ccc(Cl)cc3)[nH]2)c1`?
3T3 cytotox: inconclusive; NPR1 antag: inconclusive; FLuc inh: inactive; HEK cytotox: 79.4µM

Results for Cc1nn(-c2ccc(C(F)(F)F)cc2)c(C)c1[C@@H]1C=C[C@@H](NC(=O)c2cccs2)C1 ?
3T3 cytotox: 28µM; NPR1 antag: inactive; FLuc inh: inconclusive; HEK cytotox: inconclusive

What do the screens show for `Cc1ccc2cc(CCC(=O)N3CCN(c4ccccn4)CC3)c(=O)[nH]c2c1`?
3T3 cytotox: inconclusive; NPR1 antag: inactive; FLuc inh: inactive; HEK cytotox: inconclusive

How did CC1=C(C(=O)OC(C)C)C(c2ccccc2C)N2C(CC(=O)N3CCCC3)=CSC2=N1 (centres undefined) do in these assays?
3T3 cytotox: inactive; NPR1 antag: inactive; FLuc inh: inactive; HEK cytotox: inconclusive

What do the screens show for `O=C(C1CCCC1)N1CCN(c2nccc(Nc3ccccc3F)n2)CC1`?
3T3 cytotox: 22.4µM; HEK cytotox: inconclusive

How did CC(=O)N1CCN(C(=O)c2ccc3oc(-c4ccnc(Cl)c4)nc3c2)CC1 do in these assays?
3T3 cytotox: inactive; HEK cytotox: inactive

What do the screens show for `O=C([C@H]1CCCN1C(=O)Nc1ccccc1)N1CCC(N2CCOC2=O)CC1`?
3T3 cytotox: inactive; HEK cytotox: inactive

What do the screens show for `Cc1cccc(C(=O)Nc2cccc(-c3ccc(N4CCN(C)CC4)nn3)c2)c1`?
3T3 cytotox: 40µM; NPR1 antag: inactive; FLuc inh: 32µM; HEK cytotox: inconclusive

What do the screens show for `O=C(Nc1ccc2c(c1)OCCO2)N1CCC(Cc2nncn2Cc2ccccc2)CC1`?
3T3 cytotox: inactive; HEK cytotox: inactive

How did CCOC(=O)c1ccc(NC(=O)Cn2c(N3CCN(c4ccccc4)CC3)nc(C)cc2=O)cc1 do in these assays?
3T3 cytotox: 31.6µM; NPR1 antag: inactive; FLuc inh: inactive; HEK cytotox: 39.8µM

What do the screens show for `CN(c1cc(=O)c2ccnc(-c3ccc(F)c(Cl)c3)c2o1)C1CCOCC1`?
3T3 cytotox: inconclusive; NPR1 antag: inactive; FLuc inh: inactive; HEK cytotox: inactive

What do the screens show for `Cc1noc(C)c1-c1cc2cc(CN(C)C)oc2c(Nc2cccc([S+](C)(=O)[O-])c2)n1`?
3T3 cytotox: 44.7µM; NPR1 antag: inactive; FLuc inh: inactive; HEK cytotox: 50.1µM

How did O=C(NCC1CC1)c1cccc(OC2CN(Cc3cc(F)c(F)c(F)c3)C2)c1 do in these assays?
3T3 cytotox: inconclusive; NPR1 antag: inactive; FLuc inh: inactive; HEK cytotox: inconclusive

Results for O=C(Nc1cc(-c2cccnc2)nn1-c1ccccc1)c1cccc(Br)c1 ?
3T3 cytotox: inconclusive; HEK cytotox: 50µM

Results for CN1CCCN(S(=O)(=O)c2ccc(C(F)(F)F)cc2)c2ccccc21 ?
3T3 cytotox: inconclusive; NPR1 antag: inactive; FLuc inh: inactive; HEK cytotox: 39.8µM

Results for CC(C)(C)C1CCC2(CC1)NC(=O)N(CC(=O)Nc1ccc3c(c1)OCCO3)C2=O (centres undefined) ?
3T3 cytotox: 28.2µM; NPR1 antag: inactive; FLuc inh: inconclusive; HEK cytotox: inconclusive

What do the screens show for `Cn1nc(-c2cccc(F)c2)c(N2CCCCC2)c1NC(=O)NCc1ccccc1`?
3T3 cytotox: 22.4µM; HEK cytotox: 28.2µM

Results for OCc1cccc(-c2cc3c(cn2)CN(CCc2ccccc2)CCN3)c1 ?
3T3 cytotox: inconclusive; NPR1 antag: inactive; FLuc inh: inactive; HEK cytotox: inconclusive

What do the screens show for `CN1C[C@@H](NC(=O)c2cccs2)C[C@H]1c1nc(-c2ccc(F)cc2)no1`?
3T3 cytotox: inconclusive; NPR1 antag: inactive; FLuc inh: inactive; HEK cytotox: 89µM

What do the screens show for `COc1ccccc1OCc1nc2c(n1Cc1ccccc1)C(=O)N(CC1CC1)CCN2`?
3T3 cytotox: inconclusive; NPR1 antag: inactive; FLuc inh: inactive; HEK cytotox: inconclusive

How did O=C(Nc1ccc(Cl)nc1)c1c[nH]c2cccnc12 do in these assays?
3T3 cytotox: inconclusive; HEK cytotox: inactive

What do the screens show for `OCc1ccc(CN2Cc3[nH]cnc3C[C@H]2c2nc(-c3ccc4ccccc4c3)no2)o1`?
3T3 cytotox: 79µM; NPR1 antag: inactive; FLuc inh: inconclusive; HEK cytotox: 79µM

Results for O=C(CCCc1ccccc1)N1CCCCCC1c1nc(C2CC2)no1 (centres undefined) ?
3T3 cytotox: inconclusive; NPR1 antag: inactive; FLuc inh: inactive; HEK cytotox: 50µM

Results for COc1cc(F)ccc1-c1cc(C(=O)NCc2cccnc2)c2c(c1)N(C)CCO2 ?
3T3 cytotox: inconclusive; NPR1 antag: inactive; FLuc inh: inactive; HEK cytotox: inconclusive

How did COc1ccc(-c2cnc3[nH]cc(CC(=O)NC4CCOCC4)c3c2)cc1 do in these assays?
3T3 cytotox: 25.1µM; NPR1 antag: inactive; FLuc inh: inconclusive; HEK cytotox: inconclusive

How did O=C1CC2(CCN(Cc3ccc(C(F)(F)F)cc3)CC2)Oc2ccccc21 do in these assays?
3T3 cytotox: inconclusive; NPR1 antag: inconclusive; FLuc inh: inactive; HEK cytotox: 25µM

What do the screens show for `O=C(c1ccc(N2CC3CC(C2)[C@H]2CCCC(=O)N2C3)nc1)N1CCN(c2ccc(Cl)cc2)CC1` (some centres undefined)?
3T3 cytotox: inconclusive; NPR1 antag: inactive; FLuc inh: inactive; HEK cytotox: inconclusive

How did OCc1cccc(-c2ccc3ncc(Nc4ccccc4Cl)n3n2)c1 do in these assays?
3T3 cytotox: inconclusive; NPR1 antag: inactive; FLuc inh: 22.4µM; HEK cytotox: 89.1µM
